A short description of experiment [1]: NCI Yeast Anticancer Drug Screen. Data for the rad50 strain (AID 155).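 Note: 0% = growth of vehicle-only cultures of the same strain.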 Conditions: S. cerevisiae rad50 strain growth inhibition, stronger effect = higher value. A digest of the protocol: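 Relative growth inhibition (compound vs vehicle) was measured in yeast with a defined repair-gene alteration.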
Experiment [2] can be described thus: NCI Yeast Anticancer Drug Screen. Data for the mec2-1 strain (AID 157). Conditions: S. cerevisiae mec2-1 strain, stronger effect = higher value. The method in brief:
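Each compound was tested on mec2-1 yeast, a strain altered in DNA damage repair or cell cycle control. Growth inhibition is reported relative to vehicle.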

Experiment [3] can be described thus: NCI Yeast Anticancer Drug Screen. Data for the sgs1 mgt1 strain (AID 161).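 Note: 0% = growth of cultures given vehicle only.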 Conditions: S. cerevisiae sgs1 mgt1 strain, stronger effect = higher value. The method in brief:
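Test agents were incubated with a DNA-repair-mutant yeast strain. Growth was then read and compared against vehicle-treated controls.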

Experiment [4] is described as follows: NCI Yeast Anticancer Drug Screen. Data for the cln2 rad14 strain (AID 165).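 Note: 0% = growth equal to vehicle treated cultures.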 Conditions: S. cerevisiae cln2 rad14 strain, stronger effect = higher value. The method in brief: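 Test compounds were added to cln2 rad14 yeast cultures; inhibition of growth was then determined by comparison with vehicle treatment.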
The nature of experiment [5]: NCI Yeast Anticancer Drug Screen. Data for the bub3 strain (AID 167). Conditions: S. cerevisiae bub3 mutant strain, stronger effect = higher value. The method in brief:
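Screening used yeast with an engineered genetic alteration affecting cell cycle control. Compound-exposed cultures were compared with vehicle cultures, and reduced growth was taken as inhibition.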

The nature of experiment [6]: NCI Yeast Anticancer Drug Screen. Data for the mlh1 rad18 strain (AID 175). The note with it: S. cerevisiae mlh1 rad18 strain growth inhibition, stronger effect = higher value. The method in brief:
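Inhibition values reflect reduced growth of mutant yeast versus vehicle-treated controls following compound exposure; the mutations affect DNA damage repair.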

The mark [7] stands for this setting: at 5.0 µM (retest, dose inferred, filed as 0.5).
Where [8] appears, read: at 50.0 µM (retest, dose inferred, filed as 5.0).

The structures appear in SMILES notation. This is part of a sample that, as a whole, favours compounds with a hit. Of some 79,000 tested, about 15% had one in any assay. A number with no mark means an inactive call. Activity calls are given as the source filed them. Cut-off read from the data, not from the text of the source: active = growth inhibition above about 70%; inactive = the rest.

As to `O=S(=O)(Nc1ccccn1)c1ccc(N=Cc2c3ccccc3nc3cc(Cl)ccc23)cc1`, the growth inhibition in experiment [1] (setting [7]) was 2%; in experiment [1] (setting [8]), 27%; in experiment [1] (at 50.0 µM) it was 98.8% (active); in experiment [2] (setting [7]), 5%; in experiment [2] (setting [8]), 18%; in experiment [2] (at 50.0 µM), 85.8% (active). Further, the growth inhibition in experiment [3] (setting [7]) is 1%; in experiment [3] (setting [8]), 1%; in experiment [3] (at 50.0 µM), 99.2% (active); in experiment [4] (setting [7]), 4%; in experiment [4] (setting [8]), -17%; in experiment [4] (at 50.0 µM) it was 97.5% (active). The growth inhibition is 9% in experiment [5] (setting [7]); 6% in experiment [5] (setting [8]); 57.6% in experiment [5] (at 50.0 µM); 5% in experiment [6] (setting [7]); 6% in experiment [6] (setting [8]); 98.2% (active) in experiment [6] (at 50.0 µM).

With `CCc1ccccc1NC(=O)C(C#N)C1=C(Cl)C(=O)c2ccccc2C1=O` (stereo not given), the growth inhibition was 53% in experiment [1] (setting [7]); 98% (active) in experiment [1] (setting [8]); 97.2% (active) in experiment [1] (at 50.0 µM); 71% (active) in experiment [2] (setting [7]); 98% (active) in experiment [2] (setting [8]); 98.7% (active) in experiment [2] (at 50.0 µM). Also, the growth inhibition is 51% in experiment [3] (setting [7]); 98% (active) in experiment [3] (setting [8]); 97.3% (active) in experiment [3] (at 50.0 µM); 20% in experiment [4] (setting [7]); 98% (active) in experiment [4] (setting [8]); 50.9% in experiment [4] (at 50.0 µM). The growth inhibition in experiment [5] (setting [7]) is 94% (active); in experiment [5] (setting [8]), 98% (active); in experiment [5] (at 50.0 µM) it was 97.3% (active); in experiment [6] (setting [7]), 44%; in experiment [6] (setting [8]), 97% (active); in experiment [6] (at 50.0 µM) it was 98.1% (active).

For `O=C1/C(=C/c2cccc(Br)c2)CCc2ccccc21`, the growth inhibition in experiment [1] (setting [7]) was 1%; in experiment [1] (setting [8]) it was 26%; in experiment [1] (at 50.0 µM), 66.3%; in experiment [2] (setting [7]) it was 8%; in experiment [2] (setting [8]) it was 49%; in experiment [2] (at 50.0 µM), 18.4%. Besides, the growth inhibition in experiment [3] (setting [7]) was 13%; in experiment [3] (setting [8]), 58%; in experiment [3] (at 50.0 µM) it was 61.4%; in experiment [4] (setting [7]) it was -5%; in experiment [4] (setting [8]) it was 16%; in experiment [4] (at 50.0 µM), 22.4%. Further, the growth inhibition is 44% in experiment [5] (setting [7]); 82% (active) in experiment [5] (setting [8]); 74.6% (active) in experiment [5] (at 50.0 µM); 13% in experiment [6] (setting [7]); 64% in experiment [6] (setting [8]); 65.8% in experiment [6] (at 50.0 µM).

As for `Cc1cc2c(c([N+](=O)[O-])c1C)C(=O)C(Br)=C(N)C2=O`, the growth inhibition in experiment [1] (setting [7]) is 95% (active); in experiment [1] (setting [8]), 98% (active); in experiment [1] (at 50.0 µM) it was 93.5% (active); in experiment [2] (setting [7]), 79% (active); in experiment [2] (setting [8]), 99% (active); in experiment [2] (at 50.0 µM) it was 97.8% (active). For the same molecule, the growth inhibition is 96% (active) in experiment [3] (setting [7]); 17% in experiment [3] (setting [8]); 98.8% (active) in experiment [3] (at 50.0 µM); 45% in experiment [4] (setting [7]); 98% (active) in experiment [4] (setting [8]); 98.3% (active) in experiment [4] (at 50.0 µM). In addition, the growth inhibition was 87% (active) in experiment [5] (setting [7]); 96% (active) in experiment [5] (setting [8]); 94% (active) in experiment [5] (at 50.0 µM); 93% (active) in experiment [6] (setting [7]); 99% (active) in experiment [6] (setting [8]); 98% (active) in experiment [6] (at 50.0 µM).

On to `COc1ccc(/C=C2/C(=O)ON=C2C)cc1OC`, for which the growth inhibition is -15% in experiment [1] (setting [7]); 35% in experiment [1] (setting [8]); 93.3% (active) in experiment [1] (at 50.0 µM); -14% in experiment [2] (setting [7]); 48% in experiment [2] (setting [8]); 85.5% (active) in experiment [2] (at 50.0 µM). Moreover, the growth inhibition in experiment [3] (setting [7]) is -14%; in experiment [3] (setting [8]) it was 48%; in experiment [3] (at 50.0 µM), 89.1% (active); in experiment [4] (setting [7]), -12%; in experiment [4] (setting [8]), 17%; in experiment [4] (at 50.0 µM), 42.7%. The growth inhibition in experiment [5] (setting [7]) was -3%; in experiment [5] (setting [8]), 55%; in experiment [5] (at 50.0 µM), 94.6% (active); in experiment [6] (setting [7]), -9%; in experiment [6] (setting [8]), 61%; in experiment [6] (at 50.0 µM) it was 79.2% (active).

`CN1CCS(=O)(=O)C1=O`: the growth inhibition is 3% in experiment [1] (setting [7]); 87% (active) in experiment [1] (setting [8]); 90.3% (active) in experiment [1] (at 50.0 µM); 2% in experiment [2] (setting [7]); 93% (active) in experiment [2] (setting [8]); 95.8% (active) in experiment [2] (at 50.0 µM). Further, the growth inhibition in experiment [3] (setting [7]) is 1%; in experiment [3] (setting [8]), 75% (active); in experiment [3] (at 50.0 µM), 42.8%; in experiment [4] (setting [7]), 10%; in experiment [4] (setting [8]), 54%; in experiment [4] (at 50.0 µM) it was 86.3% (active). Also, the growth inhibition in experiment [5] (setting [7]) is 5%; in experiment [5] (setting [8]), 94% (active); in experiment [5] (at 50.0 µM) it was 98% (active); in experiment [6] (setting [7]) it was 1%; in experiment [6] (setting [8]), 63%; in experiment [6] (at 50.0 µM) it was 93.2% (active).

`COS(=O)c1cc(Cl)cc(Cl)c1OC(=O)CSSCC(=O)Oc1c(Cl)cc(Cl)cc1S(=O)OC` (stereo not given): the growth inhibition in experiment [1] (setting [7]) is 87% (active); in experiment [1] (setting [8]), 99% (active); in experiment [1] (at 50.0 µM), 98.8% (active); in experiment [2] (setting [7]), 85% (active); in experiment [2] (setting [8]) it was 99% (active); in experiment [2] (at 50.0 µM), 99.3% (active). The growth inhibition was 95% (active) in experiment [3] (setting [7]); 99% (active) in experiment [3] (setting [8]); 99% (active) in experiment [3] (at 50.0 µM); 60% in experiment [4] (setting [7]); 98% (active) in experiment [4] (setting [8]); 99.3% (active) in experiment [4] (at 50.0 µM). In addition, the growth inhibition was 92% (active) in experiment [5] (setting [7]); 98% (active) in experiment [5] (setting [8]); 98.9% (active) in experiment [5] (at 50.0 µM); 84% (active) in experiment [6] (setting [7]); 99% (active) in experiment [6] (setting [8]); 99% (active) in experiment [6] (at 50.0 µM).

In the case of `O=C(O)/C=C/C(=O)c1ccccc1`, the growth inhibition in experiment [1] (setting [7]) was 7%; in experiment [1] (setting [8]), 76% (active); in experiment [1] (at 50.0 µM) it was 15.1%; in experiment [2] (setting [7]) it was 5%; in experiment [2] (setting [8]) it was 72% (active); in experiment [2] (at 50.0 µM) it was 57.5%. The growth inhibition in experiment [3] (setting [7]) was 3%; in experiment [3] (setting [8]), 66%; in experiment [3] (at 50.0 µM) it was 46.3%; in experiment [4] (setting [7]) it was -3%; in experiment [4] (setting [8]) it was 13%; in experiment [4] (at 50.0 µM), 3.6%. Besides, the growth inhibition in experiment [5] (setting [7]) was -6%; in experiment [5] (setting [8]) it was 71% (active); in experiment [5] (at 50.0 µM), 67.2%; in experiment [6] (setting [7]) it was 6%; in experiment [6] (setting [8]) it was 80% (active); in experiment [6] (at 50.0 µM) it was 72% (active).

`CCCCCCCCCCCCCCCC(=O)NCC[N+](C)(CC)CC`: the growth inhibition in experiment [1] (setting [7]) is -32%; in experiment [1] (setting [8]), 0%; in experiment [1] (at 50.0 µM), 57.4%; in experiment [2] (setting [7]), -6%; in experiment [2] (setting [8]) it was -11%; in experiment [2] (at 50.0 µM) it was 27.4%. Also, the growth inhibition is -4% in experiment [3] (setting [7]); 30% in experiment [3] (setting [8]); 72.2% (active) in experiment [3] (at 50.0 µM); 1% in experiment [4] (setting [7]); -15% in experiment [4] (setting [8]); 17.9% in experiment [4] (at 50.0 µM). Also, the growth inhibition is 2% in experiment [5] (setting [7]); 19% in experiment [5] (setting [8]); 10.5% in experiment [5] (at 50.0 µM); -8% in experiment [6] (setting [7]); 7% in experiment [6] (setting [8]); 29.5% in experiment [6] (at 50.0 µM).

Consider `C/C(=N/NC(=S)Nc1cccc(C)c1)c1ccccn1`, for which the growth inhibition is 62% in experiment [1] (setting [7]); 99% (active) in experiment [1] (setting [8]); 80.2% (active) in experiment [1] (at 50.0 µM); 91% (active) in experiment [2] (setting [7]); 99% (active) in experiment [2] (setting [8]); 85.9% (active) in experiment [2] (at 50.0 µM). For the same molecule, the growth inhibition in experiment [3] (setting [7]) is 75% (active); in experiment [3] (setting [8]), 99% (active); in experiment [3] (at 50.0 µM) it was 88.3% (active); in experiment [4] (setting [7]), 94% (active); in experiment [4] (setting [8]) it was 99% (active); in experiment [4] (at 50.0 µM), 88.9% (active). For the same molecule, the growth inhibition in experiment [5] (setting [7]) is 96% (active); in experiment [5] (setting [8]), 99% (active); in experiment [5] (at 50.0 µM), 90.3% (active); in experiment [6] (setting [7]), 68%; in experiment [6] (setting [8]) it was 99% (active); in experiment [6] (at 50.0 µM) it was 91% (active).

Values taken from PubChem BioAssay (NCI).
